Data from PubChem BioAssay (Tox21).
The source made the active and inactive calls. A call without a number means that no potency is given here. Calls come from the whole dose curve.

What follows are molecules tested against Muscarinic acetylcholine receptor M1 (Homo sapiens) (UniProt P11229) (assay: Cholinergic receptor muscarinic 1 (CHRM1) small molecule agonists, cell-based qHTS assay (AID 1963589; note: nearly all actives have a fitted effect of over 35% in size)). Conditions: CHRM1-CHO cells, agonist mode, calcium flux fluorescence; series mostly up to 76.8 µM.
Muscarinic acetylcholine receptor M1 (Homo sapiens), sequence (P11229 whole entry, looked up): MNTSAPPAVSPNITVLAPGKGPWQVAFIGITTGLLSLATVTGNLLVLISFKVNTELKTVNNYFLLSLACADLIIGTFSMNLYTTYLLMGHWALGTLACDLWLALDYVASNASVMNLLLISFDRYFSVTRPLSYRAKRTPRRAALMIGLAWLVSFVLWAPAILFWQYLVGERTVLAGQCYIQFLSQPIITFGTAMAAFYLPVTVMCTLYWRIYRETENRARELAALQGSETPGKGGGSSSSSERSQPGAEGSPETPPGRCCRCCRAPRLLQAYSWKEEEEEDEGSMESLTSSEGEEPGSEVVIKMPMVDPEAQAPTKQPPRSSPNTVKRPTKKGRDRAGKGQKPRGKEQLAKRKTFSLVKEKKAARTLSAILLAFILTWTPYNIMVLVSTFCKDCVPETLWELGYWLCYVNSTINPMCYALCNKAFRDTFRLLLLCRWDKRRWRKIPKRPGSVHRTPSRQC
How it was run: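 Agonist-mode qHTS in CHO cells stably carrying human muscarinic M1. Intracellular calcium is tracked by fluorescence every second after compound transfer; each compound runs at 15 concentrations in three independent runs.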
For `CC1CCC(CO)CC1` (configuration not stated), the Potency was “inactive”. In the case of `Cc1c[nH]c(=S)[nH]c1=O`, the Potency is reported as “inactive”. With `CC(=O)OC1C2(C)CCC(C2)C1(C)C` (configuration not stated) the Potency was “inactive”. With `COP(=O)(OC)OC(c1ccc(Cl)cc1)P(=O)(OC)OC` (configuration not stated) the Potency was “inactive”. For `CCC(Cl)CC(Cl)C(Cl)C(Cl)C(Cl)C(C)Cl` (configuration not stated), the activation was -0.121% [at 15.8 µM] (inactive). `O=C(O)c1ccc(S(=O)(=O)O)cc1C(=O)O` was tested, and the Potency was “inactive”. With `CCCOC(=O)CCCCC(=O)OCCC` the Potency was “inactive”. `CCCCCCC[N+](CC)(CC)CCCCc1ccc(Cl)cc1` was tested, and the Potency was “inactive”. In the case of `CCCCCCCCCCl`, the Potency is reported as “inactive”. For `CC(C)CCCCCCOC(=O)C1CCCCC1C(=O)OCCCCCCC(C)C` (configuration not stated), the Potency was “inactive”. For `O=S(=O)(O)c1cc(O)c2ccc(Nc3ccccc3)cc2c1`, the Potency was “inactive”. `SC1CCCC1` was tested, and the Potency was “inactive”. In the case of `N#CCCN(CCO)CCO`, the Potency is reported as “inactive”. For `CC(C)O.CC(C)O.CCOC(=O)/C=C(\C)O.CCOC(=O)/C=C(\C)O.[Ti]`, the Potency was “inactive”. In the case of `Cn1cc(C(=O)[C@@H]2CCc3nc[nH]c3C2)c2ccccc21`, the Potency is reported as “inactive”. `CC1=C(O)C(=O)CO1` was tested, and the Potency was “inactive”. For `Cc1ccc2ccc3cccc4ccc1c2c34`, the Potency was “inactive”. `O=C(OCC(COC(=O)c1cccnc1)(COC(=O)c1cccnc1)COC(=O)c1cccnc1)c1cccnc1` was tested, and the Potency was “inactive”. For `NC(=O)N(O)[C@@H]1COc2cc(OCc3ccccc3)ccc21`, the Potency was “inactive”. `CN1C(CSCC(F)(F)F)Nc2cc(Cl)c(S(N)(=O)=O)cc2S1(=O)=O` (configuration not stated) was tested, and the Potency was “inactive”. For `Nc1ccc2cc(S(=O)(=O)O)cc(O)c2c1N=Nc1ccccc1C(F)(F)F`, the Potency was “inactive”. With `CCCCOCCOCCOCc1cc2c(cc1CCC)OCO2` the Potency was “inactive”. With `CCCC(=O)O[C@]1(C(=O)COC(=O)CC)CC[C@H]2[C@@H]3CCC4=CC(=O)CC[C@]4(C)[C@H]3[C@@H](O)C[C@@]21C` the activation was 5.7% [at 15.8 µM] (inactive). In the case of `CCN1C=CN(C)C1C` (configuration not stated), the Potency is reported as “inactive”. `CC1CCC(=O)C1=O` (configuration not stated) was tested, and the Potency was “inactive”. In the case of `COc1ccc(CCN(C)CCCN2CCc3cc(OC)c(OC)cc3CC2=O)cc1OC`, the Potency is reported as “inactive”. For `CSc1ccc(C=O)cc1`, the Potency was “inactive”. With `OCCC1CCCCN1` (configuration not stated) the Potency was “inactive”. For `C=C(C)C(=O)OCCOc1ccccc1`, the Potency was “inactive”. `OCCCCCCCCCCCCBr` was tested, and the Potency was “inactive”. In the case of `C/C=C/C=N/NC(=O)c1ccncc1`, the Potency is reported as “inactive”. For `COc1ccc2cc1Oc1ccc(cc1)C[C@H]1c3c(cc4c(c3Oc3cc5c(cc3OC)CCN(C)[C@@H]5C2)OCO4)CCN1C`, the Potency was “inactive”. `Cc1cc(O)c2c(O)c3c(O)cccc3cc2c1` was tested, and the Potency was “inactive”. With `Cc1ncc([N+](=O)[O-])n1CC(O)CCl` (configuration not stated) the Potency was “inactive”. In the case of `Cc1c(N)cccc1N`, the Potency is reported as “inactive”. `Oc1cccc(Nc2ccccc2)c1` was tested, and the Potency was “inactive”. For `NNC(=O)OCc1ccccc1`, the Potency was “inactive”.
